From PubChem BioAssay (EPA / NIEHS)
Results filed as inconclusive are left out. Calls of active or inactive are those of the source. The calls were made as follows, unless noted: active = hit-call score of the fitted dose curve at least 0.9, where 1 is the maximum; inconclusive = response in the unintended direction; inactive = score below 0.9.

What was measured:
[1] = ATG_TAL_CIS: Attagene CIS-FACTORIAL HepG2 Assay for human TAL Basal Promoter (AID 2282966; active = hit-call score of the fitted dose curve at least 0.9, where 1 is the maximum; inactive = score below 0.9;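 also: background control endpoint measuring basal TAL promoter reporter mRNA not a specific factor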); settings: HepG2 Attagene cis-factorial TAL promoter reporter; actives raise or lower the signal
How it was run: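 Steps: transfect HepG2 with multiple reporter transcription units; dose 24 h; isolate RNA, reverse-transcribe, PCR-amplify, label with 6-FAM, digest with HpaI; resolve by capillary electrophoresis. Bidirectional fitting against DMSO baseline.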

[2] = ATG_TGFb_CIS: Attagene CIS-FACTORIAL HepG2 Assay for human Transforming Growth Factor (TGF) (AID 2282967; active = hit-call score of the fitted dose curve at least 0.9, where 1 is the maximum; inactive = score below 0.9); settings: HepG2 Attagene CIS TGFb reporter, mRNA transcription; actives raise or lower the signal
How it was run: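 Liver HepG2 line, cis-factorial reporter panel, 24 h dosing. Quantitation: RT-PCR products labeled with 6-FAM, cut with HpaI, resolved by capillary electrophoresis; DMSO-referenced bidirectional analysis.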

[3] = ATG_VDRE_CIS: Attagene CIS-FACTORIAL HepG2 Assay for human Vitamin D Receptor Element (VDRE) (AID 2282968; active = hit-call score of the fitted dose curve at least 0.9, where 1 is the maximum; inactive = score below 0.9); settings: HepG2 VDRE cis-reporter transcription, actives raise or lower the signal
How it was run: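 Transiently transfected HepG2 cells carrying cis-regulated reporter transcription units were exposed for 24 h. Reporter mRNA was measured by RT-PCR with fluorescent labelling and capillary electrophoresis, and fitted in both directions against DMSO.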

[4] = molecular target: Nuclear receptor subfamily 1 group I member 3 (Homo sapiens) (UniProt Q14994); experiment: ATG_CAR_TRANS: Attagene TRANS-FACTORIAL HepG2 Assay for human Constitutive Androstane Receptor (CAR) (AID 2282969); settings: HepG2 Attagene TRANS-FACTORIAL CAR reporter;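 also: activators raise reporter mRNA above DMSO so AC50 marks induction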
Chain of Nuclear receptor subfamily 1 group I member 3 (Homo sapiens) (Q14994 whole entry, looked up, the tested form may be a part): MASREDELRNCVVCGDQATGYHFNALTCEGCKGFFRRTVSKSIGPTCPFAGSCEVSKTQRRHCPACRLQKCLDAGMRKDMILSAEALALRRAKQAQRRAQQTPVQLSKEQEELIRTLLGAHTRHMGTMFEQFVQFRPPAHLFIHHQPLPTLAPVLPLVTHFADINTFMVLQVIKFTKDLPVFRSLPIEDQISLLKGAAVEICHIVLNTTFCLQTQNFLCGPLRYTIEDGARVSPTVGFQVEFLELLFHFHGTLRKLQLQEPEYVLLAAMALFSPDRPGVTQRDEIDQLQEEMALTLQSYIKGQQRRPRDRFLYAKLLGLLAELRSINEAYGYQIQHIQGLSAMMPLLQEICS
How it was run: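 HepG2 cells transiently transfected with GAL4-UAS reporter units; TRANS format reads activity of exogenous chimeric NR-Gal4 protein. After 24 h dosing, reporter mRNA quantified by RT-PCR, 6-FAM labelling and capillary electrophoresis; gain of signal fitted against DMSO.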

[5] = molecular target: X-box-binding protein 1 (Homo sapiens) (UniProt P17861); experiment: ATG_Xbp1_CIS: Attagene CIS-FACTORIAL HepG2 Assay for human X-box Binding Protein 1 (XBP1) (AID 2282972; active = hit-call score of the fitted dose curve at least 0.9, where 1 is the maximum; inactive = score below 0.9); settings: HepG2 XBP1 cis-element reporter, Attagene multiplex; actives raise or lower the signal
Chain of X-box-binding protein 1 (Homo sapiens) (P17861 whole entry, looked up): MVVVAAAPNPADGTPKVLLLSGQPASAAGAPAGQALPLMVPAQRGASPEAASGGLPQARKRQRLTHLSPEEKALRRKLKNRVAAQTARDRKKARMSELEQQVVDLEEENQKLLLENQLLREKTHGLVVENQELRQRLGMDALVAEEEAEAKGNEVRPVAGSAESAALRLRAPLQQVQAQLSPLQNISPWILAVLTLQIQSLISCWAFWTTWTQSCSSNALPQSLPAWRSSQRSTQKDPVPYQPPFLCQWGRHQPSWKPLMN
How it was run: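 HepG2, transient MRTU transfection (cis-promoter driven), 24 h compound exposure. Total RNA → oligo(dT) RT → PCR → 6-FAM labeling → HpaI cut → CE. Bidirectional fit vs DMSO.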

[6] = ATG_GAL4_TRANS: Attagene TRANS-FACTORIAL HepG2 Assay for GAL4 (Internal Marker) (AID 2282976); settings: HepG2 Attagene TRANS GAL4 internal marker reporter
How it was run: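 Liver HepG2 line bearing multiplexed GAL4-UAS reporter constructs; 24 h chemical treatment. Transcripts were quantified as fluorescent fragments on capillary electrophoresis after RT-PCR and HpaI cut, with activity fitted upward from DMSO.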

[7] = molecular target: Glucocorticoid receptor (Homo sapiens) (UniProt P04150); experiment: ATG_GR_TRANS: Attagene TRANS-FACTORIAL HepG2 Assay for human Glucocorticoid Receptor (GR) (AID 2282978); settings: HepG2 Attagene TRANS GR reporter, mRNA transcription;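 also: activators score as hits since higher reporter transcript over DMSO is fitted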
Chain of Glucocorticoid receptor (Homo sapiens) (P04150 whole entry, looked up, the tested form may be a part): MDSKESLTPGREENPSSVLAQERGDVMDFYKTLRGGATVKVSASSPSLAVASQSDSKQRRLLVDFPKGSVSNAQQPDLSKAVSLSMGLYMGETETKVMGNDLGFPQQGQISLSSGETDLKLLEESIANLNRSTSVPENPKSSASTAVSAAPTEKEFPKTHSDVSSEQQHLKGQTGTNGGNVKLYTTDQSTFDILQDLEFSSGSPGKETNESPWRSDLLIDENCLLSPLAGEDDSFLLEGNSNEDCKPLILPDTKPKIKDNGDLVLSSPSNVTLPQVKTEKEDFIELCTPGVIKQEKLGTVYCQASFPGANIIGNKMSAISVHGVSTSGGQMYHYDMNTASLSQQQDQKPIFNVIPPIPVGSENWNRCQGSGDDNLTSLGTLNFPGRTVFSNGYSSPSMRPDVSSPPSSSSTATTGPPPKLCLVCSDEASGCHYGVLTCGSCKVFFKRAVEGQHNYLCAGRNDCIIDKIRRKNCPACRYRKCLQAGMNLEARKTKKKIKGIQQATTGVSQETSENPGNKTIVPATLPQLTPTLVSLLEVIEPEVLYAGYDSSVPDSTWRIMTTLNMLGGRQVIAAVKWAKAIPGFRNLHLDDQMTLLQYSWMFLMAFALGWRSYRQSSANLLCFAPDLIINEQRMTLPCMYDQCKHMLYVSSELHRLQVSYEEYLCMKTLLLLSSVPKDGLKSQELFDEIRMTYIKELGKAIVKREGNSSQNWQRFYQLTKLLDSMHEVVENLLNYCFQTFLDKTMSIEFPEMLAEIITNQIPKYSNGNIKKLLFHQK
How it was run: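 Measurement of GAL4-UAS-driven reporter mRNA in human HepG2 liver cells 24 h post-dosing, using RT-PCR with fluorescent labelling and capillary electrophoresis; the transfected constructs report exogenous NR-GAL4 chimera activity, fitted upward against DMSO.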

[8] = molecular target: Bile acid receptor (Homo sapiens) (UniProt Q96RI1); experiment: ATG_FXR_TRANS: Attagene TRANS-FACTORIAL HepG2 Assay for Farnesoid X Receptor (FXR) (AID 2282979); settings: HepG2 Attagene TRANS FXR-GAL4 reporter transcription;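 also: hits raise reporter mRNA above DMSO so AC50 marks FXR activation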
Chain of Bile acid receptor (Homo sapiens) (Q96RI1 whole entry, looked up, the tested form may be a part): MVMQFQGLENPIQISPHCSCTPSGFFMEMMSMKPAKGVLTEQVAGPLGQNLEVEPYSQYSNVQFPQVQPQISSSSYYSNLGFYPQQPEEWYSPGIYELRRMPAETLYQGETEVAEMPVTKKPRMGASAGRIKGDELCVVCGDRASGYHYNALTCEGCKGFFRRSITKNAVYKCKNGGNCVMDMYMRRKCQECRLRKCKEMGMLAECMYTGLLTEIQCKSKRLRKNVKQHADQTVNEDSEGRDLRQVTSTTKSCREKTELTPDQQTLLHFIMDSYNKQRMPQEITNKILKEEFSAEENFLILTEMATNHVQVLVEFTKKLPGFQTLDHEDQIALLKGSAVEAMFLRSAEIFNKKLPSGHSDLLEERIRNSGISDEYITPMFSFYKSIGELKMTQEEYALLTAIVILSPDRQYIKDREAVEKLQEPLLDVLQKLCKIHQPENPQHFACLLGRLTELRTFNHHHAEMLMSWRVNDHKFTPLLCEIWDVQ
How it was run: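 After 24 h chemical treatment of transfected HepG2 cells, GAL4-UAS reporter transcripts driven by an exogenous FXR-GAL4 fusion were measured by RT-PCR and capillary electrophoresis. Increases over DMSO were fitted.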

[9] = molecular target: Hepatocyte nuclear factor 4-alpha (Homo sapiens) (UniProt P41235); experiment: ATG_HNF4a_TRANS: Attagene TRANS-FACTORIAL HepG2 Assay for human Hepatocyte Nuclear Factor 4 alpha (HNF4a) (AID 2282982); settings: HepG2 HNF4a transactivation reporter, mRNA readout
How it was run: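 HepG2 cells transiently transfected with HNF4a-Gal4 chimera and GAL4-UAS reporter units, dosed for 24 h. Reporter mRNA measured by RT-PCR, fluorescent primer extension and capillary electrophoresis; gain-of-signal fitted relative to DMSO.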

[10] = ATG_M_06_TRANS: Attagene TRANS-FACTORIAL HepG2 Assay for M06 Transcription Factor (Internal Marker) (AID 2282983); settings: HepG2 Attagene TRANS M06 internal marker reporter;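 also: reporter transcript level by RT-PCR then capillary electrophoresis fluorescence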
How it was run: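 Internal-marker background readout from a multiplexed TRANS reporter system in HepG2; 24 h dosing; mRNA induction quantified by RT-PCR plus capillary electrophoresis fluorescence; DMSO as negative control and baseline.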

[11] = ATG_M_32_TRANS: Attagene TRANS-FACTORIAL HepG2 Assay for M32 Transcription Factor (Internal Marker) (AID 2282984); settings: HepG2 Attagene TRANS M32 internal marker reporter;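 also: transcript level of a background control reporter unit measured by RT-PCR and capillary electrophoresis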
How it was run: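 HepG2 cells transiently transfected with GAL4-UAS reporter units, dosed for 24 hours. Reporter mRNA quantified by RT-PCR, 6-FAM labelling, HpaI digestion and capillary electrophoresis; internal-marker signal fitted upward relative to DMSO.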

[12] = molecular target: Nuclear receptor subfamily 4 group A member 2 (Homo sapiens) (UniProt P43354); experiment: ATG_NURR1_TRANS: Attagene TRANS-FACTORIAL HepG2 Assay for human Nuclear Receptor Related Protein 1 (NURR1) (AID 2282985); settings: HepG2 Attagene TRANS reporter, mRNA readout
Chain of Nuclear receptor subfamily 4 group A member 2 (Homo sapiens) (P43354 whole entry, looked up, the tested form may be a part): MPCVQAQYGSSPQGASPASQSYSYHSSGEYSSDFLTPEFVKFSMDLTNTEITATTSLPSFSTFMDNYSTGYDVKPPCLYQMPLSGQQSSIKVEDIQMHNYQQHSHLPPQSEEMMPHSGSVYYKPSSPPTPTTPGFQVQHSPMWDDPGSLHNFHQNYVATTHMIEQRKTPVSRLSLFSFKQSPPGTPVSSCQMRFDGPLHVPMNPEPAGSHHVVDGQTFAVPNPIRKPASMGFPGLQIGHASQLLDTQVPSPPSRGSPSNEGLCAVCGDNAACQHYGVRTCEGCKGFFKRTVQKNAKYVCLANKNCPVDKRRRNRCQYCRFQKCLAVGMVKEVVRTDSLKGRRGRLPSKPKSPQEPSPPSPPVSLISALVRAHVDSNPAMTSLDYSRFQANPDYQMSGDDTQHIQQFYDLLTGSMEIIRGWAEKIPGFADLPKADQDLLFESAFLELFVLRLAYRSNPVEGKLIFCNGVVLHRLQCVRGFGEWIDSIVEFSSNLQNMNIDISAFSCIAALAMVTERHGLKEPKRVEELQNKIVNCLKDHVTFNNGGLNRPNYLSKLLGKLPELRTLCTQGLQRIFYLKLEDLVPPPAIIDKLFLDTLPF
How it was run: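 HepG2 cells transiently transfected with NURR1-Gal4 chimera and GAL4-UAS reporter units; after 24 hr compound exposure, reporter mRNA quantified by RT-PCR and capillary electrophoresis; gain of signal fitted against DMSO.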

[13] = molecular target: Transcriptional activator Myb (Homo sapiens) (UniProt P10242); experiment: ATG_Myb_CIS: Attagene CIS-FACTORIAL HepG2 Assay for human Myeloblastosis (Myb) Proto-Oncogene Transcription Factor (AID 2282986; active = hit-call score of the fitted dose curve at least 0.9, where 1 is the maximum; inactive = score below 0.9); settings: HepG2 Attagene CIS-FACTORIAL Myb reporter transcription; actives raise or lower the signal
Chain of Transcriptional activator Myb (Homo sapiens) (P10242 whole entry, looked up): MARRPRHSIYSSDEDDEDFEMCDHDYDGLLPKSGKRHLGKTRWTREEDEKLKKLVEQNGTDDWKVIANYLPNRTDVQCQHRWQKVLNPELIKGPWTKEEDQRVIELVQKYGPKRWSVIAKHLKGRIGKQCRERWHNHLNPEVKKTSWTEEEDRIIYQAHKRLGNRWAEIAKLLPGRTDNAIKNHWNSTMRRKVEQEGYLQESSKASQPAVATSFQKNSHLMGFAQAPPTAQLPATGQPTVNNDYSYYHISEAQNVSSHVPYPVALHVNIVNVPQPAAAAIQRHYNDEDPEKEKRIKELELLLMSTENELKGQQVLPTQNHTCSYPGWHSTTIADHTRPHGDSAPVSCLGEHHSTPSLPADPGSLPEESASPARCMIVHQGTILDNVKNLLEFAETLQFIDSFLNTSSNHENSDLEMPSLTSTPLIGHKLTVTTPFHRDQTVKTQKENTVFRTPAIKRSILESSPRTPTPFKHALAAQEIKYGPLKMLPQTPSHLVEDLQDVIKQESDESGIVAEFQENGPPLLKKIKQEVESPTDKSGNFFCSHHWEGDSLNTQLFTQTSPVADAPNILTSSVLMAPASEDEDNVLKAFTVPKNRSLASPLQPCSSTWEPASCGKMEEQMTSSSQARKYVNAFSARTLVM
How it was run: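 Fluorescence signals from capillary electrophoresis of RT-PCR-amplified reporter cDNA give the read-out. Cells: HepG2 transfected with multiple cis-regulated reporter units. Exposure lasts 24 hours; DMSO defines baseline for gain or loss of signal.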

[14] = molecular target: Nuclear respiratory factor 1 (Homo sapiens) (UniProt Q16656); experiment: ATG_NRF1_CIS: Attagene CIS-FACTORIAL HepG2 Assay for human Nuclear Respiratory Factor 1 (NRF1) Orphan Gene (AID 2282987; active = hit-call score of the fitted dose curve at least 0.9, where 1 is the maximum; inactive = score below 0.9); settings: HepG2 NRF1 cis-element reporter, Attagene multiplex; actives raise or lower the signal
Chain of Nuclear respiratory factor 1 (Homo sapiens) (Q16656 whole entry, looked up): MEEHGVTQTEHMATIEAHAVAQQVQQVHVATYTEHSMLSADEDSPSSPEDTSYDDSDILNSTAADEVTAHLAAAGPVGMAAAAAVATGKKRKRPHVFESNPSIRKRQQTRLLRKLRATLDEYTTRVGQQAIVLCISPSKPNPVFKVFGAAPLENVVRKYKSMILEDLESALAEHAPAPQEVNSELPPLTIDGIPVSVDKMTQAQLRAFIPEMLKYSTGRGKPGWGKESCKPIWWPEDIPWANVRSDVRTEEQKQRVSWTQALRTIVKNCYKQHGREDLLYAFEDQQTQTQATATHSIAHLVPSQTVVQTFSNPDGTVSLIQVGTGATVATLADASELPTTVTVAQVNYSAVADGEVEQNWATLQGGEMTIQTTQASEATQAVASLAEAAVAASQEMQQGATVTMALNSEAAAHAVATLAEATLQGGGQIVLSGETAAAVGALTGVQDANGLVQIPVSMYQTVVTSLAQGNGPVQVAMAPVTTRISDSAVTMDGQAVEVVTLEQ
How it was run: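 Transcriptional reporter readout, one component of a 52-endpoint multiplexed HepG2 panel. Exposure 24 h; mRNA detected via RT-PCR and fluorescent capillary electrophoresis; fitting in both directions against DMSO.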

[15] = ATG_M_19_TRANS: Attagene TRANS-FACTORIAL HepG2 Assay for M19 Transcription Factor (Internal Marker) (AID 2282974); settings: HepG2 Attagene TRANS-FACTORIAL M19 internal marker reporter
How it was run: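 Measured here: internal-marker reporter transcript from HepG2 cells transfected with MRTUs, harvested at 24 h. cDNA PCR products were 6-FAM labelled by primer extension, cut with HpaI for 2 h at 37 C, and resolved by CE.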

[16] = molecular target: Oxysterols receptor LXR-alpha (Homo sapiens) (UniProt Q13133); experiment: ATG_LXRa_TRANS: Attagene TRANS-FACTORIAL HepG2 Assay for human Liver X Receptor alpha (LXRa) (AID 2282980); settings: HepG2 Attagene TRANS reporter, LXRa transactivation
Chain of Oxysterols receptor LXR-alpha (Homo sapiens) (Q13133 whole entry, looked up, the tested form may be a part): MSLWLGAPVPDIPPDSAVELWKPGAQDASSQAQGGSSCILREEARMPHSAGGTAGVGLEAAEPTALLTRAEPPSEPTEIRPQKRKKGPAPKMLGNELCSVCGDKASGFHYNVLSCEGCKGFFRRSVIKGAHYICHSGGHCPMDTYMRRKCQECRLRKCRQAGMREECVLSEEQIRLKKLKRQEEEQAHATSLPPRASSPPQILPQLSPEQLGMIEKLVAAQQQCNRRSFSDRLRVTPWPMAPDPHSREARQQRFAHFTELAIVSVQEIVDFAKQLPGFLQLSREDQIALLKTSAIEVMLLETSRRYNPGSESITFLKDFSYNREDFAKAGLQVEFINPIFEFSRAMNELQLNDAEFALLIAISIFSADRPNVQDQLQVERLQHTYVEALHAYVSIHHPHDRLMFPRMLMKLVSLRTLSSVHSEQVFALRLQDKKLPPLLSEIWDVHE
How it was run: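 In this multiplexed TRANS system, compounds act on HepG2 cells carrying GAL4-UAS reporter units and a receptor-GAL4 fusion for 24 h. Induced reporter RNA is amplified, fluorescently labelled and sized by capillary electrophoresis, with DMSO as baseline.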

[17] = molecular target: Estrogen-related receptor gamma (Homo sapiens) (UniProt P62508); experiment: ATG_ERRg_TRANS: Attagene TRANS-FACTORIAL HepG2 Assay for human Estrogen-Related Receptor gamma (ERRg) (AID 2282977); settings: HepG2 Attagene TRANS reporter, ERRg transactivation;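 also: hits increase reporter signal over DMSO so potencies reflect activators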
Chain of Estrogen-related receptor gamma (Homo sapiens) (P62508 whole entry, looked up, the tested form may be a part): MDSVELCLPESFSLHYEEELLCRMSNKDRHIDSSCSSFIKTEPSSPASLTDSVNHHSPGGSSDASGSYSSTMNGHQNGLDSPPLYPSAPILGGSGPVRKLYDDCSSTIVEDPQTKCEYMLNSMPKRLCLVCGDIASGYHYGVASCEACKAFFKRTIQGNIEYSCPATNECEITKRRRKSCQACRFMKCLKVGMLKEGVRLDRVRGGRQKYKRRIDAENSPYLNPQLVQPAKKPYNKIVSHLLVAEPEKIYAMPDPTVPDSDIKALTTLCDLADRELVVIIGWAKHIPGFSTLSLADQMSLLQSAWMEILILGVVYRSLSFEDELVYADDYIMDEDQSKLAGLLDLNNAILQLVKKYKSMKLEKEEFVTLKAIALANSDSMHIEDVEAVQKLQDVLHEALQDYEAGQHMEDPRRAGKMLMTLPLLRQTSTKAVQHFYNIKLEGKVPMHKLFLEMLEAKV
How it was run: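 HepG2 cells transiently transfected with multiplexed GAL4-UAS reporter units driven by chimeric NR-Gal4 proteins; 24 h exposure. Reporter mRNA quantified by RT-PCR, fluorescent labelling, HpaI digestion and capillary electrophoresis; gain of signal vs DMSO.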

[18] = molecular target: Oxysterols receptor LXR-beta (Homo sapiens) (UniProt P55055); experiment: ATG_LXRb_TRANS: Attagene TRANS-FACTORIAL HepG2 Assay for human Liver X Receptor beta (LXRb) (AID 2282981); settings: HepG2 Attagene TRANS GAL4-LXRb reporter, mRNA
Chain of Oxysterols receptor LXR-beta (Homo sapiens) (P55055 whole entry, looked up, the tested form may be a part): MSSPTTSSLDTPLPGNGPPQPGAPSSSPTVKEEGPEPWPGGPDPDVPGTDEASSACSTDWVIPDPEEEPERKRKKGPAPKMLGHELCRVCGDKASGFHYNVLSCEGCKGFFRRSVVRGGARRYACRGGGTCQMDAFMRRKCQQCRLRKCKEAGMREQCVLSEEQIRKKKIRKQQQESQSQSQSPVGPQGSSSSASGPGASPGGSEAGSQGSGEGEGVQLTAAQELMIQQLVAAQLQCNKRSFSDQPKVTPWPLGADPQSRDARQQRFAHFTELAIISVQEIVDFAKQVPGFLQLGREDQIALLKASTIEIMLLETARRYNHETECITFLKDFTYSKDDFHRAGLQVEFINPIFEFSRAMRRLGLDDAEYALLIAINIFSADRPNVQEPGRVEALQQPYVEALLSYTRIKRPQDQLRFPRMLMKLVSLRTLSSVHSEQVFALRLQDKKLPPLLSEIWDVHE
How it was run: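 HepG2 cells transiently transfected with GAL4-UAS reporter units for chimeric NR-Gal4 proteins, dosed for 24 h. Reporter transcripts measured by RT-PCR and capillary electrophoresis; gain-of-signal fitting relative to DMSO.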

[19] = molecular target: Steroid hormone receptor ERR1 (Homo sapiens) (UniProt P11474); experiment: ATG_ERRa_TRANS: Attagene TRANS-FACTORIAL HepG2 Assay for human Estrogen-Related Receptor alpha (ERRa) (AID 2282971); settings: HepG2 Attagene TRANS reporter, ERRa transactivation
How it was run: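 Signal gain relative to DMSO for an ERRa-Gal4 chimeric receptor, read as reporter mRNA by RT-PCR/capillary electrophoresis. Human HepG2 liver cells, transient multiplex reporter transfection, 24 h chemical exposure.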

Measured: outcome

CCCOCCO
inactive: [1] | [2] | [3] | [4] | [5] | [6] | [7] | [8] | [9] | [10] | [11] | [12] | [13] | [14]

C=CC(=O)OCCCC
inactive: [1] | [2] | [3] | [4] | [15] | [16] | [11] | [13] | [14]

COc1cccc(OC)c1O
inactive: [1] | [2] | [3] | [4] | [5] | [10] | [12] | [13] | [14]

C[C@H]1C[C@@H](O)CC(C)(C)C1
inactive: [1] | [2] | [3] | [5] | [15] | [6] | [17] | [7] | [8] | [16] | [18] | [9] | [11] | [12] | [13] | [14]

O=C(O)CNc1ccccc1
inactive: [1] | [2] | [3] | [19] | [5] | [17] | [7] | [8] | [18] | [10] | [11] | [13] | [14]
